Test results from PubChem BioAssay (NCI).
Compounds without any hit were thinned out: in the full panel of roughly 79,000, 15% have a hit. No stated cut-off is given here; in the data, active means growth inhibition above about 70%; inactive means the rest.

Key:
[1] = NCI Yeast Anticancer Drug Screen. Data for the rad50 strain (AID 155);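 further: 0% = growth of vehicle-only cultures of the same strain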; details: S. cerevisiae rad50 strain growth inhibition; at 50.0 µM; hits give high values
How it was run: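 Compounds were tested on a yeast strain with an engineered DNA damage repair alteration; the reported value is growth inhibition normalised to vehicle treatment.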

[2] = NCI Yeast Anticancer Drug Screen. Data for the mec2-1 strain (AID 157); details: S. cerevisiae mec2-1 strain, at 50.0 µM, hits give high values
How it was run: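 Cells of the genetically defined mec2-1 yeast strain are incubated with test compound. Inhibition of growth is calculated against vehicle-treated controls.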

[3] = NCI Yeast Anticancer Drug Screen. Data for the sgs1 mgt1 strain (AID 161);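 further: 0% = growth of cultures given vehicle only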; details: S. cerevisiae sgs1 mgt1 strain, at 50.0 µM, hits give high values
How it was run: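 Genetically altered yeast, compound exposure, growth inhibition relative to vehicle.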

[4] = NCI Yeast Anticancer Drug Screen. Data for the cln2 rad14 strain (AID 165);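 further: 0% = growth equal to vehicle treated cultures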; details: S. cerevisiae cln2 rad14 strain, at 50.0 µM, hits give high values
How it was run: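 The screen exposed genetically defined yeast (cln2 rad14) to test compounds and scored growth inhibition relative to vehicle-treated controls.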

[5] = NCI Yeast Anticancer Drug Screen. Data for the bub3 strain (AID 167); details: S. cerevisiae bub3 mutant strain, at 50.0 µM, hits give high values
How it was run: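 Growth of a checkpoint-deficient yeast mutant is measured after compound exposure. Values represent inhibition relative to vehicle.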

[6] = NCI Yeast Anticancer Drug Screen. Data for the mlh1 rad18 strain (AID 175); details: S. cerevisiae mlh1 rad18 strain growth inhibition; at 50.0 µM; hits give high values
How it was run: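 Compound-treated yeast growth, normalised to vehicle controls. Strain bears defined DNA repair mutations.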

Measured: growth inhibition

O=C1c2ccccc2CC1(c1ccccc1)c1ccccc1
inactive: [1] 15.1% | [2] -5% | [3] -6.6% | [4] 10.5% | [5] -9.85% | [6] -7.5%

COC(=O)N/N=C/c1ccc(NC(C)=O)cc1
inactive: [1] 7.8% | [2] 0% | [3] -13.8% | [4] -75.6% | [5] -4.95% | [6] -5%

COc1cc(C2c3cc4c(cc3OC(N3CCCCC3)C2C)OCO4)cc(OC)c1O (stereo unspecified)
inactive: [1] 1.45% | [2] -14.3% | [3] -14.3% | [4] 6.95% | [5] -18.5% | [6] -9.25%

c1ccn2c(CCc3nnc4ccccn34)nnc2c1
inactive: [1] -1.75% | [2] -8.4% | [3] -6.35% | [4] -18.3% | [5] -1.9% | [6] -13.1%

COc1ccccc1C1C2=C(COC2=O)Oc2cc3c(cc21)OCO3 (stereo unspecified)
inactive: [1] -20.8% | [2] -8.25% | [3] -29.1% | [4] 3.75% | [5] 0.4% | [6] -11.9%

CC(=O)/C(=C/n1ccc(=O)[nH]c1=S)C(=O)Nc1ccccc1
inactive: [1] -23.1% | [2] -20.5% | [3] -18.6% | [4] 11.2% | [5] -12.7% | [6] -22.1%

COC(=O)CCCCCCCCCCC1C=CCC1 (stereo unspecified)
inactive: [1] -3.5% | [2] -23% | [3] 11.4% | [4] 9.8% | [5] -3.45% | [6] 0.5%

C=CCN1C(C)(C)NC(=S)C1(C)C
inactive: [1] -20.8% | [2] -4.9% | [3] -1.7% | [4] -5% | [5] -6% | [6] -2.35%

CC(C)COP(C)(=O)C(N)(C(F)(F)F)C(F)(F)F (stereo unspecified)
inactive: [1] 10.9% | [2] 8% | [3] 35.6% | [4] 25.8% | [5] 40.1% | [6] -12.4%

COC(=O)c1cc(=O)c2c(=O)[nH]c(=O)[nH]c2[nH]1
inactive: [1] -3.65% | [2] -1.25% | [3] 2% | [4] -26.8% | [5] -8.6% | [6] 3.65%

CS(=O)(=O)OCC1CCCCCCCCCCC12SCCCS2 (stereo unspecified)
inactive: [1] -30.9% | [2] -22.7% | [3] -3.25% | [4] 20.4% | [5] -23.6% | [6] -45.9%

N/N=C1\C(=O)N(Cc2ccccc2)C(=O)C1C(=O)NCc1ccccc1 (stereo unspecified)
inactive: [1] 7.5% | [2] 13.8% | [3] 3.4% | [4] -36.8% | [5] 19.4% | [6] 3.5%

CC(C)(O)C(Cc1ccccc1)c1ccccc1 (stereo unspecified)
inactive: [1] 0.55% | [2] 7.9% | [3] -16.1% | [4] -2.1% | [5] -23.6% | [6] 0.8%

C/C(CC(C)(C)C)=N/O
inactive: [1] -24.6% | [2] -5.2% | [3] -21.8% | [4] -78.7% | [5] -14.9% | [6] -12.9%

Nn1c(-c2ccccc2)n[nH]c1=O
inactive: [1] 18.7% | [2] -15.7% | [3] 16.5% | [4] 25.9% | [5] 3.25% | [6] 9.45%

CCOC(=O)Cc1ccccn1
inactive: [1] 5.8% | [2] -22.5% | [3] -37.7% | [4] -14.3% | [5] -14.9% | [6] -6%

CCOC(=O)C(CC(CC(C(=O)OCC)C(=O)OCC)=C(C)C)C(=O)OCC
inactive: [1] 36.1% | [2] 0.65% | [3] 15% | [4] -14.5% | [5] 24.2% | [6] 15.4%

CCOC(=O)c1ccc(C#N)cc1
inactive: [1] -8% | [2] -57.3% | [3] -11.2% | [4] -7.6% | [5] -15.7% | [6] 5.45%

CC(=O)OCC1(C)C(O)CCC2(C)C1CCC1CC3CC12CCC3(O)CO (stereo unspecified)
inactive: [1] 12.2% | [2] -26% | [3] 13.8% | [4] 2.95% | [5] -23.4% | [6] 7.9%

COc1ccc(S(=O)(=O)O)cc1N
inactive: [1] -21.2% | [2] -15.9% | [3] -13.5% | [4] -5.15% | [5] -11.9% | [6] -3.95%

C=C(Cl)/C(=C\Cl)CCC(Cl)C(C)C (stereo unspecified)
inactive: [1] 19.6% | [2] 15.2% | [3] 3.1% | [4] 29.1% | [5] -15.3% | [6] 4.25%
